The campaign covered roughly 69,000 compounds. About 8,600 (12%) showed an effect of 50% or more. The sample holds strong results, similar compounds and a random draw of the others, so the mix is not that of the screen.

The experiment concerns Plasmodium berghei. The experiment in a line: Screen against P. berghei liver stage (PbLuc), transformed with Luciferase, at 10uM. The format is functional, HepG2. The conditions noted are these: tested at 10 uM.
Take `CC(C(=O)NC1CCCCC1)N1CCc2[nH]nc(C(F)(F)F)c2C1` (configuration not stated): the INHIBITION amounted to -41.7%.
Then `CC(C)(N)c1nc(C(F)F)cc(=O)[nH]1`, with -4.35%.
For `CCOC(=O)C1(Cc2cccc(Cl)c2)CCCN(Cc2ncc[nH]2)C1` (configuration not stated) the value was 46.7%; for `COc1ccccc1OC1(C(=O)O)CCN(c2ncnc(C)c2C)CC1`, 55.4%.
In the case of `Clc1cccc(Cl)c1-c1nnc(CNCCn2cccn2)o1`, the INHIBITION is on record as -48.4%.
Then `CSCc1noc(CNC(=O)C2CCN(C(=O)C3CCC3)CC2)n1`, with 16.7%.
Then `Cc1nnc2n1CCN(C(=O)c1cc(Cl)c(Br)[nH]1)C2`, with -33.32%; and `Cc1noc(C)c1S(=O)(=O)NC(=O)COc1cccc(C(C)C)c1`, with 13.3%.
`COc1ccc(CN(C)C(=O)CCC(=O)c2cccs2)c(OC)c1OC`: the INHIBITION amounted to 50.1%.
For `Cc1nc(C)c(CCN2CCC(Oc3ccccc3F)CC2)s1` the value was 86.4%; for `CN1CCN(CCCN(C)S(=O)(=O)C2CCCCC2)CC1`, 43.2%.
In the case of `O=C(c1cc(-n2cnnn2)ccc1Cl)N1CCOCC1`, the INHIBITION is on record as 30.8%.
Then `COc1ccccc1C(=O)NC(CC(=O)O)c1cccs1` (configuration not stated), with -9.14%; and `COCCc1noc(CN2CCCC2Cn2nc(C)nc2C)n1` (configuration not stated), with 64.8%.
Then `CCN1Cc2ccccc2CC2(CCN(C(=O)N(C)C)CC2)C1=O`, with 36.5%; and `CN(C[C@@H]1CCC[C@@H]2CN(c3ncccn3)C[C@@H]21)C1CC1`, with 38.3%.
For `COc1ncc(-c2cc(NC3CCCC3)nc3[nH]ccc23)c(OC)n1` the value was 66.7%.
With `Cc1cccc(CN2CCCC(c3nccs3)C2)n1` (configuration not stated), the INHIBITION is recorded as 43.6%.
For `N#Cc1ccccc1CN(CCO)Cc1ccsc1` the value was 36.4%; for `Cc1ccc(CNCC2Cn3nncc3CO2)s1` (configuration not stated), 54.8%; for `COCc1ccccc1NC(=O)[C@@H]1CCCN1C(=O)c1ccco1`, 39.2%.
Turning to `O=C1CSC(c2ccccc2)c2c(n(C3CCOCC3)[nH]c2=O)N1` (configuration not stated), the INHIBITION is recorded as 32.2%.
In the case of `CCc1nnc2n1CCN(C(=O)c1ccccc1OCC1CC1)C2`, the INHIBITION is recorded as 7.21%.
For `CSc1nc2ccsc2c(=O)n1CC(=O)N(C)c1ccccc1` the value was 36.8%; for `COc1ccc(-c2cnc(N(C)C)nc2C2CN(C(C)=O)CCO2)cc1` (configuration not stated), 7.52%.
For `CCN(c1ccccc1)S(=O)(=O)c1cc(C(=O)O)cc2c1CCC2` the value was 56.5%; for `Cc1cc(C(=O)N2CCC(O)(Cn3ccc4ccncc43)CC2)on1`, 12.8%; for `CCCS(=O)(=O)N1CCC2(CC1)CCn1c(-c3cnn(C)c3)cnc12`, 85.4%.
Regarding `CC(C)c1ncc2c(n1)CN(Cc1cccc3c1OCCO3)CC2`, the INHIBITION amounted to 37.7%.
Turning to `CN1CCC2(CC1)CN(C(=O)c1cccnc1)Cc1ccccc12`, the INHIBITION amounted to 33.4%.
Then `COc1c(CNCc2nnc3n2CCCCC3)c(C(C)C)nn1C`, with 27.9%; and `c1ccc2sc(N3CCCC4(CCOC4)C3)nc2c1` (configuration not stated), with -50.5%.
For `COc1ccc(CN2CC[C@@H]3[C@H]2CCC(=O)N3c2cnn(C)c2)cc1` the value was 61.9%; for `Cc1cc(C2CCCN(CCC(=O)N3CCc4ccccc43)C2)n[nH]1` (configuration not stated), 1.04%.
For `Cc1ccc(CN(Cc2ccccn2)C2CC(C)(C)NC(C)(C)C2)s1` the value was 37%; for `CCn1ccnc1C1CCN(Cc2cccc(C)n2)CC1`, 24.2%.
Consider `CC1CCN(C(=O)C2CCN(c3ccc(Cl)cc3C#N)CC2)CC1`, for which the INHIBITION was 41%.
For `CC(NC(=O)NCCCN(C)S(C)(=O)=O)c1cccc(Cl)c1` (configuration not stated) the value was -15.8%; for `CN(Cc1ccsc1)C(=O)CN1CCCCC1Cn1cccn1` (configuration not stated), -96.9%; for `O=C(C1CCN(c2cccnn2)C1)N1CCOCC1` (configuration not stated), 18.3%.
For `CN(Cc1ccc(Cl)s1)C1CCCN(c2cccnn2)C1` (configuration not stated) the value was 17.4%; for `CCN(CC)Cc1cnc2n1CCN(Cc1c(C)noc1C)CC2`, 27.5%; for `CSc1ncccc1C(=O)N1C[C@@H]2CC[C@H]1CN(C(=O)N(C)C)C2`, 30.3%.
Then `COCCNC(=O)Nc1ccc(-n2cncn2)c(F)c1`, with 58.2%; and `CCCc1cncnc1N1CCC(NCc2cc3ccccc3[nH]2)CC1`, with 88.2%; and `CC(C)c1nnc(NC(=O)NC2CCOc3ccccc32)s1` (configuration not stated), with 32.2%.
Consider `COc1cccc([C@@]2(O)CC[C@@H]3CN(C(=O)c4c[nH]nc4C)C[C@@H]32)c1`, for which the INHIBITION was 15.15%.
Regarding `COCc1ncn2c1CN(S(=O)(=O)Cc1ccc(C)cc1)CC2`, the INHIBITION is -0.55%.
Then `COCC(=O)N1CCC2(CC1)CC(=O)N(Cc1ccc(Cl)cc1)C2`, with 14%; and `O=C(CC1COCCN1)N1CCC2(CCc3ccccc32)CC1` (configuration not stated), with -60.2%.
Then `CNCc1ccc([C@@H]2CN(C(C)=O)C[C@H]2C(=O)N(C)C)cc1`, with 35.55%; and `Cc1nnc(NC(=O)CN2CCc3c(nc(C(C)C)n3C)C2)s1`, with 17.3%; and `CC(=O)N1CCN(Cc2c(C)ccc3ccccc23)CC(O)C1` (configuration not stated), with 44.3%.
Then `CCC(C)(C)n1nnnc1C(c1cccs1)N1CCc2ccccc21` (configuration not stated), with 42.6%; and `CC(C)Cc1nc(OCC(=O)O)c(C#N)c2c1CCCC2`, with 43.4%; and `O=C(O)[C@@H]1CCN(C(=O)c2ccccn2)[C@@H]1c1ccc(F)cc1`, with -8.58%.
`CCc1nc(C2CCCN(C(=O)c3ccc(F)cc3)C2)no1` (configuration not stated): the INHIBITION is 27.4%.
Then `O=C1CC(c2ccncc2)C2(CCN(Cc3ccc(F)cc3)CC2)N1` (configuration not stated), with 1.71%; and `CCC1=N[C@@]2(CC[C@@H]3CN(CC(=O)N(C)C)C[C@@H]32)C(=O)N1CC1CC1`, with -3.95%; and `COc1ccc(CN(Cc2cncn2C)CC2CCCO2)cc1OC` (configuration not stated), with 15.9%.
Turning to `CC(C)N1CCC(CC(=O)N2CCN(Cc3nccn3C)CC2)CC1`, the INHIBITION was determined as 58.5%.
For `CCc1ccc(C(=O)N2CCN(Cc3ccc(F)cc3)CC2)s1` the value was 68.5%.
Then `O=c1c2c[nH]c(N3CCC(O)CC3)nc-2cn1Cc1cccc(F)c1`, with 11.8%.
With `CCn1nc(C)c(NC(=O)CN(C)C(C)c2nccs2)c1C` (configuration not stated), the INHIBITION is recorded as -23.4%.
For `CN1CCN(C(=O)NC2CC2)Cc2cccnc21` the value was 0.547%; for `CCC(=O)N1CCc2c(O)nc(C3CCCCN3C(=O)C3CC3)nc2C1` (configuration not stated), -7.6%; for `CCCc1nc(CN(CC)C(=O)c2ccc(OC)c(OC)c2)no1`, 30.1%.
Then `COc1ccc2c(c1)OCC(C(=O)NCc1nc3c(s1)CCCC3)C2` (configuration not stated), with -23.3%.
Regarding `Fc1ccc(CN2CCC(c3nccnc3-n3ccnc3)CC2)cc1`, the INHIBITION amounted to 37%.
For `Cc1ccc(CN(C(=O)NCC2CCCO2)C2CC2)o1` (configuration not stated) the value was -56.2%; for `c1ccc(-c2cc(CN3C[C@H]4CC[C@@H](C3)N(CC3CCC3)C4)on2)cc1`, 86.8%.
Then `O=C1NCc2ccccc2CC12CCCN(Cc1ccsc1)C2` (configuration not stated), with 14.3%.
Then `Cc1c(S(=O)(=O)NC2CC2)cc2c(C)cc(=O)n3c2c1CCC3`, with -17.1%; and `Cc1nnc2n1CCN(C(=O)c1cnc(C3CC3)s1)C2`, with 53.9%; and `O=C(c1ccncc1F)N1CCc2ncnc(C3CC3)c2CC1`, with -2.72%.
As to `CN1CCC2(CCCN(c3nccc(C(F)(F)F)n3)C2)CC1`, the INHIBITION came out at -2.35%.
Then `CNC(=O)COc1ccc(CNc2cncc(-n3cccn3)n2)cc1`, with 23.4%; and `COc1ccc(C(=O)NCc2ccc(C(=O)O)o2)cc1`, with 10.6%.
Regarding `COc1ccc(CN2CCOC3(CCCN(c4cnccn4)C3)C2)cc1` (configuration not stated), the INHIBITION is listed as 44.2%.
For the molecule `O=C(c1ccc2[nH]nnc2c1)N1CCC(Nc2cccnn2)CC1`, the INHIBITION is 33.3%.
For the molecule `CN(CCc1noc(C2CC2)n1)C(=O)CCc1cc2n(n1)CCCNC2`, the INHIBITION is 46.6%.
Regarding `Cc1cc(C(=O)N2C[C@@H]3CC[C@H]2CN(Cc2ccccn2)C3)nc(C)n1`, the INHIBITION is given as 4.59%.
`Cc1nn(CCCNC(=O)C2CCN(S(C)(=O)=O)CC2)c(Cl)c1Cl`: the INHIBITION is listed as 14.8%.
Then `Cc1cncc(C2CCN(Cc3cccn3C)CC2)n1`, with 41.2%; and `O=c1c(Cc2ccc(Cl)cc2Cl)c(O)ccn1CC1CC1`, with 86.6%.
Then `CC(O)(CNC(=O)NCCc1ccc2c(c1)CCO2)c1ccccc1` (configuration not stated), with -5.57%.
Then `COc1cc(N2CCO[C@H]3[C@@H](Oc4cccnc4)CC[C@@H]32)ncn1`, with 23.5%.
For `COc1ccc(C(C(=O)O)N(C)Cc2c(C)nn(C)c2C)c(C)c1` (configuration not stated), the INHIBITION amounted to 26.9%.
Then `Cn1ccnc1CN1CCC2(CC1)CN(c1ccccn1)CCO2`, with 91.9%; and `CS(=O)(=O)N1C[C@H](C(=O)Nc2cccnc2)C[C@H]2OCC[C@H]21`, with 30.5%; and `Cc1nc[nH]c1-c1c(-c2ccccc2)ncn1C1CCNC1` (configuration not stated), with 31.3%.
As for `Cc1nn(C)c(C)c1OCC(=O)NCc1cccc(C(=O)O)c1`, the INHIBITION stood at 38.6%.
Then `O=C(CN1CCCCC1Cn1cncn1)NCCc1ccc(F)cc1` (configuration not stated), with 43.4%; and `N#Cc1cccc(S(=O)(=O)NC(=O)c2csc(-c3ccco3)n2)c1`, with 24.3%.
Then `CC(NC(=O)NCCCN(C)S(C)(=O)=O)c1cccnc1` (configuration not stated), with -9.37%.
Then `COc1ccc(CN2CCC(c3cc(O)nc(C)n3)C2)c(OC)c1` (configuration not stated), with -12.2%; and `Cn1nc(C2CCCN(Cc3ccc(F)c(F)c3)C2)c2nccnc21` (configuration not stated), with 54.4%.
Regarding `O=c1[nH]c2ncccc2n1C1CCNCC1`, the INHIBITION is listed as -6.18%.
For `Cc1oc(C(C)C)cc1C(=O)N1CCN(c2cnn(C)c(=O)c2)CC1` the value was 51.1%; for `O=C(c1cccn1Cc1cccs1)N1CCN2CCCCC2C1` (configuration not stated), 33.3%.
Then `CC(=O)c1ccc(N2CCN(C(=O)c3cc(C(C)C)nn3C)CC2)cc1`, with 36.3%; and `CCCN1C[C@H](NC(=O)c2ccccc2F)[C@@H](c2ccc(OC)cc2)C1`, with 54.4%.
Then `Cc1cc(C(=O)NCc2ccnc(OCC(F)(F)F)c2)on1`, with -20.893%.
Regarding `CCOCCCNc1cc(C)nn2cnnc12`, the INHIBITION is 25.3%.
For `COC(=O)c1ccc(CNC(=O)Nc2ccc(=O)n(C)c2)cc1` the value was 59.3%; for `CCN(CC)CCn1cc(NC2CCSCC2)cn1`, -3.21%.
For `CC(C)(C)c1cnc(CN2CCN(c3ncccn3)CC2)o1` the value was 24.3%.

The record behind these values is ChEMBL document CHEMBL4513216, “Probing the Open Global Health Chemical Diversity Library for Multistage-Active Starting Points for Next-Generation Antimalarials” (ACS Infect Dis, 2020).
